# Measured values taken from the supplement of paper PMC8728848.
# The full list was thinned out, with the strongest signals kept by preference.
# System: Fuc(a1-2)Gal(b1-4)[Fuc(a1-3)]GlcNAc
# Test: glycan array binding signal (z-score within array); higher = stronger binding
# Details: glycan notation: IUPAC condensed, linker removed
# How it was run: (§1)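 The binding signal is a Z-score computed within each array. Data were drawn from 3228 arrays in the Consortium for Functional Glycomics database, restricted to those with a known protein sequence. Scores were averaged over arrays of the same protein sequence at different concentrations or buffers, and over linkers, and negative values can be taken as non-binding.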
# Chain of PILRa (Mus musculus), Q2YSF3 (Q2YSF3 entry or part of it): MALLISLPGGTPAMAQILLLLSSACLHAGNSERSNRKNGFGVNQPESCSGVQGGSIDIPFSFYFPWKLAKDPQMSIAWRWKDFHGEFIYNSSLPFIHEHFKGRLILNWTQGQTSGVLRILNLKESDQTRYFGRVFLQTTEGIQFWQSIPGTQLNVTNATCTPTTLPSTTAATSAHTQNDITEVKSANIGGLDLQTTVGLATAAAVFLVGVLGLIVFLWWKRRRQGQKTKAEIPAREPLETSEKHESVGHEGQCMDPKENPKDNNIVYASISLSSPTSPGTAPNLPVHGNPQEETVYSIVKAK
# Chain of PILRb (Mus musculus), Q2YSF2 (Q2YSF2 entry or part of it): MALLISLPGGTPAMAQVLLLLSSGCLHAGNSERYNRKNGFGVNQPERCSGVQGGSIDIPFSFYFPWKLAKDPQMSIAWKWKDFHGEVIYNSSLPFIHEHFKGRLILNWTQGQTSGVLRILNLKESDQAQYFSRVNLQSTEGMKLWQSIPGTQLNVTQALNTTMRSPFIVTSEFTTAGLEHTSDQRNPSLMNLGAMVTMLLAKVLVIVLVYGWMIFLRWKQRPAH
# Chain of Avaren (Actinomycete K97) (chain, as listed by the source): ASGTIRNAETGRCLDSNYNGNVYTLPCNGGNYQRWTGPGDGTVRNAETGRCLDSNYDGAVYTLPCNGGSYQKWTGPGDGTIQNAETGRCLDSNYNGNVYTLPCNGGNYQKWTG
# Chain of Neurocan (Homo sapiens), O14594 (O14594 other isoform, or with tags, fused parts or gaps): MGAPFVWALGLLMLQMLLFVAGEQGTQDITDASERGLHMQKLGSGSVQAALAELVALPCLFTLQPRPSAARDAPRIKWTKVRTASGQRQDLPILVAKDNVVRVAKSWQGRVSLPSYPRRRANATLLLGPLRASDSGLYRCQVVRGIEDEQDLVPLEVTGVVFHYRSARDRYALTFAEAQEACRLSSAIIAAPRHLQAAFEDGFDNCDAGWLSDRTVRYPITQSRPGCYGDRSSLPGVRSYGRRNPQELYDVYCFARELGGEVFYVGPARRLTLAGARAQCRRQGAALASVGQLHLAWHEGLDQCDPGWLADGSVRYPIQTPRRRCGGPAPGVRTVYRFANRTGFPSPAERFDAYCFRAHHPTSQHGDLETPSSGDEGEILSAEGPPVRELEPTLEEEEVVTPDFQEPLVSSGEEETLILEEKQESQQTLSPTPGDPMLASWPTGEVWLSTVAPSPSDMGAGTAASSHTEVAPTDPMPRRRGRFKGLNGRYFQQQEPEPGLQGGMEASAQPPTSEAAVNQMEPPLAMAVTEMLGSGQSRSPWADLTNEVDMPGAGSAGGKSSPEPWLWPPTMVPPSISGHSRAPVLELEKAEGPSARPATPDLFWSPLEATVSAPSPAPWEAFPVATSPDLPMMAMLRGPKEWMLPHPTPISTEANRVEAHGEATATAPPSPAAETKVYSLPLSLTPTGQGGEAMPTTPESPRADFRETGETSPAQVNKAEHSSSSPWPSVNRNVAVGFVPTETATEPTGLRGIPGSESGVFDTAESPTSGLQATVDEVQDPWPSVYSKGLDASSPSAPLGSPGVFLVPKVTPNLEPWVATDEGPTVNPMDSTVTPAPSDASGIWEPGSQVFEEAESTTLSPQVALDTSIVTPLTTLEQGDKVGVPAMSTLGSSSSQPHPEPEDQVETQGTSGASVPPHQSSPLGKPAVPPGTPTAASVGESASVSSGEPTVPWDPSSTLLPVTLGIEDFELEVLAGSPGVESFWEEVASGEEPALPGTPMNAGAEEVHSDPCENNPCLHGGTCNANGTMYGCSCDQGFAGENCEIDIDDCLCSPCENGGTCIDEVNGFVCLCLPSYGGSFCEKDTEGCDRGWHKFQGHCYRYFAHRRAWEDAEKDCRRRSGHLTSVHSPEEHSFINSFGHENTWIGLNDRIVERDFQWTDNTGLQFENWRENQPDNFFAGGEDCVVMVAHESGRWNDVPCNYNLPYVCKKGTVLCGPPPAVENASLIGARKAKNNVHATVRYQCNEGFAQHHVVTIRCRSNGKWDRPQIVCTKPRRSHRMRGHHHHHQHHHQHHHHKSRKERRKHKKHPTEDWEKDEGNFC
# Chain of CHI3L1 (Homo sapiens), P36222 (P36222 whole entry): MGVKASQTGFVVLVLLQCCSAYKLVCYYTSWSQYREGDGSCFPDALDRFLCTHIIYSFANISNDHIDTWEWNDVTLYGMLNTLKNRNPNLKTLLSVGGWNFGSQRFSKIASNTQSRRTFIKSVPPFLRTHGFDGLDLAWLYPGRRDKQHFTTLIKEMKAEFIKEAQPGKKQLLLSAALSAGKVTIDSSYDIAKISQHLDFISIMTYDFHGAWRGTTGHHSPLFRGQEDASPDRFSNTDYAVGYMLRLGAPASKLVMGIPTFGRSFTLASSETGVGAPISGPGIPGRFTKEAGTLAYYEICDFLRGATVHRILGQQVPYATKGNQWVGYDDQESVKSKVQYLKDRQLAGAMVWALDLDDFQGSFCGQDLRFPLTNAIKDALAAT
row,Substance,glycan array binding signal (z-score)
1,"PILRa (Mus musculus), Q2YSF3",-0.097
2,"PILRb (Mus musculus), Q2YSF2",-0.235
3,Avaren (Actinomycete K97),-0.134

# System: Fuc(a1-2)[Gal(a1-3)]Gal(b1-4)[Fuc(a1-3)]GlcNAc(b1-3)GalNAc
# Test: as above
# Details: glycan notation: IUPAC condensed, linker removed
# How it was run: as §1
row,Substance,glycan array binding signal (z-score)
1,"PILRa (Mus musculus), Q2YSF3",0.044
2,"PILRb (Mus musculus), Q2YSF2",3.94
3,"CHI3L1 (Homo sapiens), P36222",-0.1
4,"Neurocan (Homo sapiens), O14594",0.513
